Targets with a hit are over-represented here; the source holds about 8,800 in all. About 0.5% of all pairs of compound and target were hits.
Columns and labels:
Test in all cases: log2 fold change, soluble protein after heating vs DMSO (PISA); higher = thermal stabilisation; K562 lysate, 10 uM; active = over 0.2 and 3.5 SD of the protein, either way, in both replicates (recomputed)
vemurafenib = compound: CCCS(=O)(=O)Nc1ccc(F)c(C(=O)c2c[nH]c3ncc(-c4ccc(Cl)cc4)cc23)c1F [vemurafenib]
In short: (§1)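 Values give the log-two fold change in thermal stability against solvent controls, from duplicates. Crude K562 extract at 1 mg/mL protein, made by dounce homogenisation in PBS pH 7.4 with 1 mM MgCl2, was treated with 10 μM compound for 30 min. After 3 min heating across 48°C-58°C, aliquots were pooled, adjusted to 0.5% NP-40 at 4°C and centrifuged at 21,000xg for 90 min. The supernatant was measured by TMTpro 16plex LC-MS/MS with channel sums equalised.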

[1] = compound: CCCS(=O)(=O)Nc1ccc(F)c(C(=O)c2c[nH]c3ncc(Cl)cc23)c1F
In short: as §1

barasertib = compound: CCN(CCCOc1ccc2c(Nc3cc(CC(=O)Nc4cccc(F)c4)[nH]n3)ncnc2c1)CCOP(=O)(O)O [barasertib]
In short: as §1

[2] = compound: CC[C@@H]1C(=O)N(C)c2cnc(Nc3ccc(C(=O)NC4CCN(C)CC4)cc3OC)nc2N1C1CCCC1
In short: as §1

volasertib = compound: CC[C@@H]1C(=O)N(C)c2cnc(Nc3ccc(C(=O)N[C@H]4CC[C@H](N5CCN(CC6CC6)CC5)CC4)cc3OC)nc2N1C(C)C [volasertib]
In short: as §1

[3] = compound: CCn1c(C(=O)N(C2CC2)C2CC2)cc2c3c(ncn3C)c(Nc3cc(C)n(C)n3)nc21
In short: as §1

[4] = compound: CCn1cc(-c2ccnc3[nH]c(-c4cccc(CN(C)C)c4)cc23)c(-c2ccc(NC(=O)N(C)C)cc2)n1
In short: as §1

[5] = compound: CN1CCC(CNc2ccc3ncc(-c4cccc(OC(F)(F)F)c4)n3n2)CC1
In short: as §1

saracatinib = compound: CN1CCN(CCOc2cc(OC3CCOCC3)c3c(Nc4c(Cl)ccc5c4OCO5)ncnc3c2)CC1 [saracatinib]
In short: as §1

sotrastaurin = compound: CN1CCN(c2nc(C3=C(c4c[nH]c5ccccc45)C(=O)NC3=O)c3ccccc3n2)CC1 [sotrastaurin]
In short: as §1

alvocidib = compound: CN1CC[C@H](c2c(O)cc(O)c3c(=O)cc(-c4ccccc4Cl)oc23)[C@H](O)C1 [alvocidib]
In short: as §1

Tubastatin A = compound: CN1CCc2c(c3ccccc3n2Cc2ccc(C(=O)NO)cc2)C1 [Tubastatin A]
In short: as §1

[6] = compound: CNC(=O)C1=CC=CC=C1NC2=NC(=NC=C2Cl)NC3=C(C=C(C=C3)N4CCOCC4)OC
In short: as §1

defactinib = compound: CNC(=O)c1ccc(Nc2ncc(C(F)(F)F)c(NCc3nccnc3N(C)S(C)(=O)=O)n2)cc1 [defactinib]
In short: as §1

[7] = compound: CNc1nc(-c2ccc3c(N)n[nH]c3c2)cc(N2C[C@@H](C(=O)NC3CCCCC3)CC[C@H]2C)n1
In short: as §1

encorafenib = compound: COC(=O)N[C@@H](C)CNc1nccc(-c2cn(C(C)C)nc2-c2cc(Cl)cc(NS(C)(=O)=O)c2F)n1 [encorafenib]
In short: as §1

[8] = compound: COC(=O)[C@H](CCSC)NC(=O)C1=C(C=C(C=C1)NC[C@H](CS)N)C2=CC=CC=C2
In short: as §1

alisertib = compound: COc1cc(Nc2ncc3c(n2)-c2ccc(Cl)cc2C(c2c(F)cccc2OC)=NC3)ccc1C(=O)O [alisertib]
In short: as §1

[9] = compound: COc1cc2nc(-c3cc(F)ccc3O)nc(N[C@@H]3CNC[C@H]3C(C)(C)O)c2cc1OC
In short: as §1

gefitinib = compound: COc1cc2ncnc(Nc3ccc(F)c(Cl)c3)c2cc1OCCCN1CCOCC1 [gefitinib]
In short: as §1

Measured: log2 fold change

C5orf51 (UniProt A6NDU8)
inactive: vemurafenib -0.002 | [1] 0.009 | barasertib 0.046 | [2] -0.014 | volasertib -0.029 | [3] 0.053 | [4] 0.036 | [5] -0.137 | saracatinib 0.016 | sotrastaurin 0.036 | alvocidib 0.075 | Tubastatin A -0.123 | [6] -0.01 | defactinib -0.045 | [7] -0.043 | encorafenib -0.006 | [8] 0.144 | alisertib 0.023 | [9] 0.038 | gefitinib 0.056

CCNH (UniProt P51946)
Sequence of UniProt P51946 (P51946 whole entry, looked up): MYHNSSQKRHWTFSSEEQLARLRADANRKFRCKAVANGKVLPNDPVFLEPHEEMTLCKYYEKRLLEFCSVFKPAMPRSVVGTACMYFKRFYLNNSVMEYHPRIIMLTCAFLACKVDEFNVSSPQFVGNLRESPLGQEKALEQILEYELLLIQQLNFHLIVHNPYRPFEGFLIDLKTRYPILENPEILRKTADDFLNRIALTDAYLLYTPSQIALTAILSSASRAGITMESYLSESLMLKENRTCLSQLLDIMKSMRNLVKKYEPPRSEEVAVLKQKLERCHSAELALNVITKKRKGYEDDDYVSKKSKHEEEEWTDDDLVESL
inactive: vemurafenib -0.025 | [1] 0.001 | barasertib -0.035 | [2] 0.036 | volasertib 0.003 | [3] -0.034 | [4] 0.054 | [5] -0.062 | saracatinib -0.036 | sotrastaurin 0.033 | alvocidib 0.006 | Tubastatin A 0.016 | [6] -0.015 | defactinib 0.026 | [7] -0.018 | encorafenib 0.033 | [8] -0.047 | alisertib -0.005 | [9] -0.007 | gefitinib 0.024

ATP6V0A2 (UniProt Q9Y487)
Sequence of UniProt Q9Y487 (Q9Y487 whole entry, looked up): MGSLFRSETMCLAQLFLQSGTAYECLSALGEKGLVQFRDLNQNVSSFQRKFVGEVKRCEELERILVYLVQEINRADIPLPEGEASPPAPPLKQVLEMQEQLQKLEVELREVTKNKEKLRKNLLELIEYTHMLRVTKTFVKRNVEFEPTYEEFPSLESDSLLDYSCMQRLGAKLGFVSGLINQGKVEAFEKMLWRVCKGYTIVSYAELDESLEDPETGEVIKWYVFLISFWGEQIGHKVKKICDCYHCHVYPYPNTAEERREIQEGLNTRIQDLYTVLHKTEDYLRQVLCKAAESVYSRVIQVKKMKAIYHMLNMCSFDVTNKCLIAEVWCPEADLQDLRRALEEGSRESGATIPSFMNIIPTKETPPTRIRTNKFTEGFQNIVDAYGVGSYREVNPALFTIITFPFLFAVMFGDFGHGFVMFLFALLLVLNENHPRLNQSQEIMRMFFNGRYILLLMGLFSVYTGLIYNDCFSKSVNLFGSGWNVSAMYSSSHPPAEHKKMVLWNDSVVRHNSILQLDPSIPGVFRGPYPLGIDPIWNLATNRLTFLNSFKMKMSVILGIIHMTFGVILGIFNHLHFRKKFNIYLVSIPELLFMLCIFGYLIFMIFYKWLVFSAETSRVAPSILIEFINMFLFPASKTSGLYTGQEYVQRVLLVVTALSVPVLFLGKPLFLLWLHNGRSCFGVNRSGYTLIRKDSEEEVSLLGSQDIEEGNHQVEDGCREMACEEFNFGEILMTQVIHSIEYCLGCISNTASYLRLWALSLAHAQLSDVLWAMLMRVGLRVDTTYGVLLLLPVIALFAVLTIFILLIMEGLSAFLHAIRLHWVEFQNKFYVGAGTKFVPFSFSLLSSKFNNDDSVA
inactive: vemurafenib -0.035 | [1] 0.013 | barasertib 0.037 | [2] 0.071 | volasertib 0.005 | [3] 0.017 | [4] -0.117 | [5] 0.14 | saracatinib -0.007 | sotrastaurin 0.029 | alvocidib -0.129 | Tubastatin A 0.091 | [6] 0.022 | defactinib 0.008 | [7] 0.001 | encorafenib 0.03 | [8] -0.027 | alisertib 0.015 | [9] 0.048 | gefitinib 0.036

ATG7 (UniProt O95352)
inactive: vemurafenib -0.031 | [1] 0.014 | barasertib -0.002 | [2] -0.032 | volasertib -0.052 | [3] 0.021 | [4] -0.058 | [5] 0.091 | saracatinib -0.003 | sotrastaurin 0.037 | alvocidib 0.01 | Tubastatin A -0.075 | [6] 0.001 | defactinib 0.012 | [7] -0.04 | encorafenib 0.021 | [8] -0.031 | alisertib 0.006 | [9] -0.008 | gefitinib 0.019

ATR (UniProt Q13535)
Sequence of UniProt Q13535 (Q13535 whole entry, looked up): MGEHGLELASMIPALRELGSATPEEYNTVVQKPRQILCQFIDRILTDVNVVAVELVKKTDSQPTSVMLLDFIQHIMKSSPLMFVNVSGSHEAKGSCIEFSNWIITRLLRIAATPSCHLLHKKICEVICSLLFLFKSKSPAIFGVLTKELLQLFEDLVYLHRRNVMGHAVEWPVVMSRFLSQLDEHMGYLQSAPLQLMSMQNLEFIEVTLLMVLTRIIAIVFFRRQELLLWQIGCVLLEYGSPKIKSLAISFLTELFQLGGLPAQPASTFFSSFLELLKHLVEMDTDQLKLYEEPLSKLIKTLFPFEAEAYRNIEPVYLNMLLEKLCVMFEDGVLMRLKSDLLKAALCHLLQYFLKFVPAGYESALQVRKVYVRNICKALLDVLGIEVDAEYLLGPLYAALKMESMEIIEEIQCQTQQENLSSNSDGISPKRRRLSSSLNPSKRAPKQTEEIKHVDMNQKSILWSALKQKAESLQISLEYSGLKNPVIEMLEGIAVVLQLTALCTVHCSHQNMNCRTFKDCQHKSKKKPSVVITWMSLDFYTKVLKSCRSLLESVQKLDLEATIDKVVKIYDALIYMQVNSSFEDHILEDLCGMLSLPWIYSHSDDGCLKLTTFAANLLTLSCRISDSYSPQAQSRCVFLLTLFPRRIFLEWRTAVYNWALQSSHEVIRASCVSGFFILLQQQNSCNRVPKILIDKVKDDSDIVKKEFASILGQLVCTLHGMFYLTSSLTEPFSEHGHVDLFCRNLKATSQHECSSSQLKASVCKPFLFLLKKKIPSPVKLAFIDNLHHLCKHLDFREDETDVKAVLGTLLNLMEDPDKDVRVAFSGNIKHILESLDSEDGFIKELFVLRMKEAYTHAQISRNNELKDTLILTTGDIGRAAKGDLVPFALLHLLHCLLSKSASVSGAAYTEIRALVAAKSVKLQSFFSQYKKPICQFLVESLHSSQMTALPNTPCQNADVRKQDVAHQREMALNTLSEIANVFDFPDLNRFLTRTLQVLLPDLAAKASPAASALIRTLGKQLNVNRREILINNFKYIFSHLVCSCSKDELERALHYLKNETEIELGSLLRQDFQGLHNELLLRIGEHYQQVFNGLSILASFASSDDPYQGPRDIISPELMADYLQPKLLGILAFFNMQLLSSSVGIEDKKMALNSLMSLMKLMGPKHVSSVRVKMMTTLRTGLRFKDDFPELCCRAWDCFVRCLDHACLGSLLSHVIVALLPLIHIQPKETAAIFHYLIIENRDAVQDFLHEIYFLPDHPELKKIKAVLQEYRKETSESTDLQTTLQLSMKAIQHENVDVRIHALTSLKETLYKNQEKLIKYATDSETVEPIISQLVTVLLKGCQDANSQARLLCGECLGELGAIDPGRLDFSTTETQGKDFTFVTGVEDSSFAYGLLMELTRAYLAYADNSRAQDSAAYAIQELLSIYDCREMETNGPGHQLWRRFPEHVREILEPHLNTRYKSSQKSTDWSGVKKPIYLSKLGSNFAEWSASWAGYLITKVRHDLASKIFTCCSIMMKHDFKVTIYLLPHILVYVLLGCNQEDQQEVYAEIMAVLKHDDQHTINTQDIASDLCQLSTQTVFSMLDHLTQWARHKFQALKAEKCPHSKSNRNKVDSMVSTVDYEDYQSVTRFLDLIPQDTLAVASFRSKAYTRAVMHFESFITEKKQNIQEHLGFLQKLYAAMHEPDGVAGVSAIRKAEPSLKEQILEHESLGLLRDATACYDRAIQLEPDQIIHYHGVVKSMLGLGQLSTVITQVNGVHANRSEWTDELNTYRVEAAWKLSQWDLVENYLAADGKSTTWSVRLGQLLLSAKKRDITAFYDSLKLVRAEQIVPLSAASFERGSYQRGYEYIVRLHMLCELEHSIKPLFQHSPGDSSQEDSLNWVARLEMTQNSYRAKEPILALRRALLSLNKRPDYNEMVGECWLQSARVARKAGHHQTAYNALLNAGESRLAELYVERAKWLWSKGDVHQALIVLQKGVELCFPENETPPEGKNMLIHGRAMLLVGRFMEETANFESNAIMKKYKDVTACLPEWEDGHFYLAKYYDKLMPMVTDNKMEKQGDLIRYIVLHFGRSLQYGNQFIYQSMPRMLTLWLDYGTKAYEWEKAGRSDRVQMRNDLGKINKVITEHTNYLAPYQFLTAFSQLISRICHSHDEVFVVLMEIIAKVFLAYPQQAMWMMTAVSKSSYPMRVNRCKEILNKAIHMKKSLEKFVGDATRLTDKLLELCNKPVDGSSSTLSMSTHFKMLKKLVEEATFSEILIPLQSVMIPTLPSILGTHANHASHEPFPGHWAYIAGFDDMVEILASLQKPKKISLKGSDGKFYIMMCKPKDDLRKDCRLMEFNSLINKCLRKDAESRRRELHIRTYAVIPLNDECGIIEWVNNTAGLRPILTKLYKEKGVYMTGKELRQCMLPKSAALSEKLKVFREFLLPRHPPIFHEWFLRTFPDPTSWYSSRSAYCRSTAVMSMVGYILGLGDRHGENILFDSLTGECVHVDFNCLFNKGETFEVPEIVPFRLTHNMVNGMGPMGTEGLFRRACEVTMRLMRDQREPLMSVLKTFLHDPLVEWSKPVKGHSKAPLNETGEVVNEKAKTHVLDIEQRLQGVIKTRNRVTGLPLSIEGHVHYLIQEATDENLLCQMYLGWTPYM
inactive: vemurafenib 0.059 | [1] 0.013 | barasertib 0 | [2] 0.017 | volasertib -0.13 | [3] 0.018 | [4] -0.307 | [5] 0.337 | saracatinib 0.018 | sotrastaurin 0.081 | alvocidib -0.134 | Tubastatin A -0.067 | [6] 0.029 | defactinib -0.07 | [7] -0.001 | encorafenib 0.045 | [8] -0.193 | alisertib 0.115 | [9] 0.077 | gefitinib 0.052

CHD5 (UniProt Q8TDI0)
inactive: vemurafenib -0.034 | [1] 0.022 | barasertib 0.034 | [2] 0.165 | volasertib -0.028 | [3] -0.026 | [4] 0.051 | [5] -0.019 | saracatinib 0.026 | sotrastaurin 0.026 | alvocidib -0.005 | Tubastatin A -0.022 | [6] 0 | defactinib -0.042 | [7] 0.037 | encorafenib 0.024 | [8] 0.033 | alisertib -0.016 | [9] -0.009 | gefitinib -0.001

CELF2 isoform 3 (UniProt O95319)
Sequence of UniProt O95319 (O95319 whole entry, looked up): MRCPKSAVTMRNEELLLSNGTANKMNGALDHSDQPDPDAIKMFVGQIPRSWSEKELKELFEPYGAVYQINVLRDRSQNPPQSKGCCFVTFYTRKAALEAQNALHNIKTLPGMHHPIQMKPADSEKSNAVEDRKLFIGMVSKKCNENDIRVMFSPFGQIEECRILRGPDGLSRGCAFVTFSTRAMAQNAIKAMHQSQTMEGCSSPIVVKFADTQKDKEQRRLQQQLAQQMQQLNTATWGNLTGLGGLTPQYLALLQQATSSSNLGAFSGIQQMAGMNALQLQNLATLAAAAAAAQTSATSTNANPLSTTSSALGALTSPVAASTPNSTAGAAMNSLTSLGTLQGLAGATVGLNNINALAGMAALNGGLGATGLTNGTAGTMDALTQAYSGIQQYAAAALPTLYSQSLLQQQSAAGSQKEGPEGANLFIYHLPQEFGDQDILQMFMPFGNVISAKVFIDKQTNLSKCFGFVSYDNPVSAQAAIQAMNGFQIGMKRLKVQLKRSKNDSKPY
inactive: vemurafenib 0.082 | [1] 0.013 | barasertib 0.031 | [2] 0.096 | volasertib -0.05 | [3] 0.001 | [4] 0.074 | [5] -0.095 | saracatinib 0.021 | sotrastaurin -0.023 | alvocidib 0.067 | Tubastatin A -0.025 | [6] 0.019 | defactinib 0.018 | [7] -0.02 | encorafenib 0.108 | [8] -0.031 | alisertib 0.037 | [9] -0.079 | gefitinib -0.061

CALB2 (UniProt P22676)
Sequence of UniProt P22676 (P22676 whole entry, looked up): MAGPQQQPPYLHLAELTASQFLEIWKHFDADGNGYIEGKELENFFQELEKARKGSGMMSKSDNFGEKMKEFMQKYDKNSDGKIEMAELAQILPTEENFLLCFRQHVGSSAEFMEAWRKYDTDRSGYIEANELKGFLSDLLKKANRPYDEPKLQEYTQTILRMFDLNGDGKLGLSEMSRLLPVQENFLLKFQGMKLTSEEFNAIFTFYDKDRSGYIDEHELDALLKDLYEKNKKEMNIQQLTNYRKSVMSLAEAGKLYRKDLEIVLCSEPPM
active: barasertib 0.375
inactive: vemurafenib 0.064 | [1] 0.046 | [2] -0.036 | volasertib 0.017 | [3] 0.023 | [4] -0.065 | [5] 0.066 | saracatinib -0.008 | sotrastaurin -0.061 | alvocidib -0.028 | Tubastatin A -0.022 | [6] -0.028 | defactinib -0.062 | [7] 0.034 | encorafenib -0.014 | [8] -0.003 | alisertib -0.008 | [9] -0.01 | gefitinib 0.112

CDS2 (UniProt O95674)
Sequence of UniProt O95674 (O95674 whole entry, looked up): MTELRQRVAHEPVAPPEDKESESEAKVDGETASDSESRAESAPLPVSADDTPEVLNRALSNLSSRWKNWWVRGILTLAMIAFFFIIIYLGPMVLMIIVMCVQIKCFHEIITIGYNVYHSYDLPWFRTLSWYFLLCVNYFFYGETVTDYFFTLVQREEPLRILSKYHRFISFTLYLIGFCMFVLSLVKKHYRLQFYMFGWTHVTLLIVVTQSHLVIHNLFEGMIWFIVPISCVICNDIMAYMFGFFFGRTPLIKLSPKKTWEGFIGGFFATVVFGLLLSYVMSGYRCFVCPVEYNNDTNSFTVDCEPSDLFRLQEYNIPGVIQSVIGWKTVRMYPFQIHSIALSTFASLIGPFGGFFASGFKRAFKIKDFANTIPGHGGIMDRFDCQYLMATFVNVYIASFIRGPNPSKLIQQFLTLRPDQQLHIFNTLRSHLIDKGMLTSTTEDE
inactive: vemurafenib 0.09 | [1] 0.041 | barasertib 0.027 | [2] 0.026 | volasertib 0.005 | [3] -0.006 | [4] 0.015 | [5] 0.004 | saracatinib -0.053 | sotrastaurin 0.037 | alvocidib -0.037 | Tubastatin A 0.116 | [6] -0.036 | defactinib 0.04 | [7] -0.021 | encorafenib 0.027 | [8] 0.007 | alisertib 0.012 | [9] 0.033 | gefitinib 0

CEPT1 (UniProt Q9Y6K0)
inactive: vemurafenib -0.031 | [1] 0.006 | barasertib 0.08 | [2] -0.006 | volasertib 0.042 | [3] -0.079 | [4] -0.102 | [5] 0.084 | saracatinib 0.037 | sotrastaurin -0.008 | alvocidib -0.012 | Tubastatin A 0.055 | [6] -0.024 | defactinib 0 | [7] -0.051 | encorafenib 0.019 | [8] -0.025 | alisertib 0.054 | [9] -0.123 | gefitinib -0.036

CDK5 (UniProt Q00535)
inactive: vemurafenib -0.021 | [1] 0.022 | [2] -0.08 | volasertib -0.079 | [3] 0.008 | [4] -0.055 | [5] 0.071 | saracatinib -0.008 | sotrastaurin 0.175 | Tubastatin A -0.058 | [6] 0.211 | [7] -0.032 | encorafenib 0.024 | [8] -0.1 | alisertib -0.032 | [9] 0.03 | gefitinib -0.027
active: alvocidib 1.07 | defactinib 0.654

CANX (UniProt D6RHJ3)
inactive: vemurafenib -0.033 | [1] -0.04 | volasertib 0.017 | defactinib 0.174 | alisertib 0.068 | [9] 0.07 | gefitinib -0.242
